This is an account of results in PubChem BioAssay.

Assay [1] is described as follows: antimalarial activity against Dd2 strain (AID 2302;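 active = growth inhibition above 50% at the single 2 µM test dose, taken to imply half-maximal potency below 2 µM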;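 note: 0% = DMSO untreated growth and 100% = chloroquine plus artemisinin killed control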). The note with it: P. falciparum Dd2 in RBCs, LDH growth readout, 72 h; at 2 µM; active compounds read high.
Assay [2] in a line: HepG2 cytotoxicity, primary screen, cytotoxicity control for P. falciparum antimalarial project, cell-based, ATP luminescence (AID 2303;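 active = inhibition above 50%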;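 note: 0% = DMSO wells and 100% = digitonin-killed cells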). The conditions noted are these: HepG2 viability, 24-48 h, at 10 µM, active compounds read high.
In assay [3] the target is L-lactate dehydrogenase (Plasmodium falciparum (isolate CDC / Honduras)) (UniProt Q27743). Description: PfLDH activity inhibition – cell lysate, 3D7 strain, counter-screen for P. falciparum growth inhibition project (AID 2304).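 Note: 0% = vehicle and 100% = reference inhibitor.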 The note with it: P. falciparum 3D7 crude extract, LDH APAD/NBT absorbance; at 2 µM; active compounds read high. Background: Counterscreens check selectivity or assay interference.
Sequence of L-lactate dehydrogenase (Plasmodium falciparum (isolate CDC / Honduras)) (Q27743 whole entry, looked up): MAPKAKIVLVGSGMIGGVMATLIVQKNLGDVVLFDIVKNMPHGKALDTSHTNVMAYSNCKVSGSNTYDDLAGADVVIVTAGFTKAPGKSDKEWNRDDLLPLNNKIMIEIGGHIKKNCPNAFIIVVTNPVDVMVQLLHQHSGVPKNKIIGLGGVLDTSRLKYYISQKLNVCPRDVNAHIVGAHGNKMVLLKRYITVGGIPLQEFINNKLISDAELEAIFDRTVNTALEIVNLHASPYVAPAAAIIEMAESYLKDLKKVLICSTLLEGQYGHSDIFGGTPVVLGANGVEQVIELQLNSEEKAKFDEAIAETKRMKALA

The nature of assay [4]: inhibition of 3D7 malaria parasite growth – strain 3D7 (AID 2306).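 Note: 0% = DMSO wells and 100% = chloroquine plus artemisinin control wells.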 The conditions noted are these: P. falciparum 3D7 erythrocytic growth, LDH absorbance, 72 h; at 2 µM; active compounds read high.
Assay [5] concerns the target Calcium-dependent protein kinase 1 (Plasmodium falciparum (isolate 3D7)) (UniProt P62344). Description: PfCDPK1 kinase inhibitors, biochemical, TCAMS library (AID 1159585; cut-off not given, nearly all actives have IC50 up to about 0.98 µM;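 note: inhibitors leave more ATP so luminescence rises with inhibition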). The conditions noted are these: recombinant PfCDPK1, Kinase-Glo ATP depletion luminescence. For orientation: Kinase-Glo reads ATP consumption through a luciferase reaction.
Assay [6] has as its target Plasmodium falciparum protein kinase 6 (PK6, PF3D7_1337100) (UniProt Q8IDW1). As to the kind of experiment: PfPK6 kinase inhibitors, biochemical, TCAMS library (AID 1159586). The note with it: recombinant PfPK6, Kinase-Glo ATP depletion luminescence.
The target in assay [7] is Protein kinase 7 (PK7), Plasmodium falciparum 3D7 (PF3D7_0213400) (UniProt Q7YTF7). As to the kind of experiment: inhibition of Plasmodium PK7 catalytic activity – biochemical, TCAMS antimalarial set, Kinase-Glo luminescence (AID 1159587). The conditions noted are these: recombinant PfPK7, Kinase-Glo ATP depletion luminescence.
Sequence of Protein kinase 7 (PK7), Plasmodium falciparum 3D7 (PF3D7_0213400) (Q7YTF7 1-343): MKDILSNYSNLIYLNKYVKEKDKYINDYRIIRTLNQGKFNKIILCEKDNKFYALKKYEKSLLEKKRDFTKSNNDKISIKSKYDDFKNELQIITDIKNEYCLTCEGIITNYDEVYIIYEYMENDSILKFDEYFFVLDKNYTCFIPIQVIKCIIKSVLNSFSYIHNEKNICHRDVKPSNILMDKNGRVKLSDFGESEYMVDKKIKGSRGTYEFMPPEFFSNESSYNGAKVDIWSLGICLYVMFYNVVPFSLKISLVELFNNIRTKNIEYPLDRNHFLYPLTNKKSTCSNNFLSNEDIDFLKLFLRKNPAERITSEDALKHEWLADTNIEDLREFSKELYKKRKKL
In assay [8] the target is Calcium-dependent protein kinase 4 (Plasmodium falciparum (isolate 3D7)) (UniProt Q8IBS5). Description: PfCDPK4 kinase inhibitors, biochemical, TCAMS library (AID 1159588; cut-off not given, nearly all actives have IC50 up to about 0.91 µM). The conditions noted are these: recombinant PfCDPK4, Kinase-Glo ATP depletion luminescence.
Sequence of Calcium-dependent protein kinase 4 (Plasmodium falciparum (isolate 3D7)) (Q8IBS5 whole entry, looked up): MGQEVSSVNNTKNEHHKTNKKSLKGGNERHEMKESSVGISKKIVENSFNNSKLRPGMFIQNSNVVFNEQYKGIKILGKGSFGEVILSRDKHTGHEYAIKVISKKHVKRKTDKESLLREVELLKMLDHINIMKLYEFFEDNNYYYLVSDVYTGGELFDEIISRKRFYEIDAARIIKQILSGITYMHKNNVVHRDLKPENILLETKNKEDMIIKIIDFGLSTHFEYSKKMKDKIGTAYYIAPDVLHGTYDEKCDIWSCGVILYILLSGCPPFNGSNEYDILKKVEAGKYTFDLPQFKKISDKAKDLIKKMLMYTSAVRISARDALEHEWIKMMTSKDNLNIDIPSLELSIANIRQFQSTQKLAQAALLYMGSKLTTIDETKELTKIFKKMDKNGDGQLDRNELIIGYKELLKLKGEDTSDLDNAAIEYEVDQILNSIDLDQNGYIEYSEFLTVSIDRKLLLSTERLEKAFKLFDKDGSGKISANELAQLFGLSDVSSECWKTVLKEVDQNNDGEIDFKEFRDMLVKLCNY

Unmarked numbers belong to inactive results. For some of these results: Potency and affinity values are given separately. Activity calls are given as the source filed them. Unless noted, the rule behind the calls is not given here.

Sequence of Plasmodium falciparum protein kinase 6 (PK6, PF3D7_1337100) (Q8IDW1 1-305): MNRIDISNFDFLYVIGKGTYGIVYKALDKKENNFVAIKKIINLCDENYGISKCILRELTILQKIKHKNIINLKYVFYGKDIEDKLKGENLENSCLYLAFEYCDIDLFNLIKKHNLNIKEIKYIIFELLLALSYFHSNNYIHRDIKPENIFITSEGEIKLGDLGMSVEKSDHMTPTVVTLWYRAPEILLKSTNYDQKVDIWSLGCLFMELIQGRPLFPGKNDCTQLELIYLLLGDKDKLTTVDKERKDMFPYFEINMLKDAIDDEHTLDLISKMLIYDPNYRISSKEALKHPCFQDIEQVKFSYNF
Sequence of Calcium-dependent protein kinase 1 (Plasmodium falciparum (isolate 3D7)) (P62344 whole entry, looked up): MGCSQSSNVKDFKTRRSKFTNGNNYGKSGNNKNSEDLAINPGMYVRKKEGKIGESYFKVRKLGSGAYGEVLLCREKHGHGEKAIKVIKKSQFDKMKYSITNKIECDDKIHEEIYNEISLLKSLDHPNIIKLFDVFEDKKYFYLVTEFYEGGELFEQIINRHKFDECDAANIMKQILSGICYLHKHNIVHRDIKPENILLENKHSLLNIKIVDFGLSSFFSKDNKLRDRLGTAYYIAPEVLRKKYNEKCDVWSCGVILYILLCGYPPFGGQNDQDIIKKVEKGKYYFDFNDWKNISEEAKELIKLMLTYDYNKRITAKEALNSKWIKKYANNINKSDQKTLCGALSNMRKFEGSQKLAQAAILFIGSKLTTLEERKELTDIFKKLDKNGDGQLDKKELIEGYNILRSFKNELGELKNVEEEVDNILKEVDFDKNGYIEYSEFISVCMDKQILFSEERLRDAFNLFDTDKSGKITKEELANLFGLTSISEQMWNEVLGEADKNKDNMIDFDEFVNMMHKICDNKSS

What is called inhibition is the relative decrease from the control value, in per cent. As to `FC(F)(F)c1ccc(NC(=S)N2CCC(CN3CCC(c4c[nH]c5ccccc45)CC3)CC2)cc1`, the growth inhibition in assay [1] is 45%; in assay [4], 100% (active). Besides, the inhibition was 35% in assay [2] and -6% in assay [3]. The result in assay [5], in assay [6], in assay [7] and in assay [8] was inactive.
As to `CC(=O)C1(c2ccccc2)CCN(CCC2(c3ccc(Cl)c(Cl)c3)CN(C(=O)c3cccc(Cl)c3)CCO2)CC1` (stereo not given), the values for the growth inhibition in assay [1] and in assay [4] were 61% (active) and 90% (active), respectively. Further, the inhibition is 37% in assay [2] and -3% in assay [3]. Also, the outcome in assay [5], in assay [6], in assay [7] and in assay [8] was inactive.
Regarding `OC(CNC12CC3CC(CC(C3)C1)C2)c1cccc(C(F)(F)F)c1` (stereo not given), the growth inhibition is 98% (active) in assay [1] and 97% (active) in assay [4]. Further, the inhibition in assay [2] is 16%; in assay [3] it was -3%. For the same molecule, the result in assay [5], in assay [6], in assay [7] and in assay [8] was inactive.
Consider `CC[C@H]1CN2CC[C@H]1C[C@H]2[C@H](O)c1cc(N2CCCC(CO)C2)nc2ccc(OC)cc12` (stereo not given in full), for which the growth inhibition in assay [1] was 99% (active); in assay [4] it was 100% (active). For the same molecule, the inhibition was 11% in assay [2] and 2% in assay [3]. The outcome in assay [5], in assay [6], in assay [7] and in assay [8] was inactive.
As for `O=C(Cc1cc(=O)oc2cc(O)ccc12)N1CCC(CN2CCC(c3c[nH]c4ccccc34)CC2)CC1`, the growth inhibition in assay [1] is -11%; in assay [4], 94% (active). Further, the inhibition in assay [2] is 1%; in assay [3] it was 3%. Also, the outcome in assay [5], in assay [6], in assay [7] and in assay [8] was inactive.
As to `CC(Cc1ccc(C2=CCNCC2)cc1)NCC(O)c1cccc(C(F)(F)F)c1` (stereo not given), the growth inhibition is -2% in assay [1] and 89% (active) in assay [4]. Further, the inhibition in assay [2] was 27%; in assay [3], 0%. For the same molecule, the outcome in assay [5], in assay [6], in assay [7] and in assay [8] was inactive.
Consider `Cc1cccc2c(C3CCN(CC4CCC(NC(=O)/C=C/c5ccc(Cl)c(Cl)c5)CC4)CC3)c[nH]c12` (stereo not given), for which the growth inhibition in assay [1] was 49%; in assay [4], 92% (active). In addition, the values for the inhibition in assay [2] and in assay [3] were 97% (active) and -4%, respectively. Moreover, the result in assay [5], in assay [6], in assay [7] and in assay [8] was inactive.
`COc1cccc(CC(C)NCC(O)c2cccc(Cl)c2)c1` (stereo not given): the results for the growth inhibition in assay [1] and in assay [4] were 76% (active) and 85% (active), respectively. Moreover, the inhibition was 7% in assay [2] and -1% in assay [3]. For the same molecule, the outcome in assay [5], in assay [6], in assay [7] and in assay [8] was inactive.
Consider `O=C(/C=C/c1ccc(F)c(C(F)(F)F)c1)N1CCC(CN2CCC(c3c[nH]c4ccccc34)CC2)CC1`, for which the growth inhibition was 1% in assay [1] and 98% (active) in assay [4]. Moreover, the results for the inhibition in assay [2] and in assay [3] were 23% and 2%, respectively. Besides, the result in assay [5], in assay [6], in assay [7] and in assay [8] was inactive.
`Cc1ccc2c(C3=CCN(CCCCC4(C)C(=O)Nc5ccccc54)CC3)c(C)[nH]c2c1` (stereo not given): the growth inhibition is 91% (active) in assay [1] and 95% (active) in assay [4]. The inhibition was 9% in assay [2] and -3% in assay [3]. Further, the result in assay [5], in assay [6], in assay [7] and in assay [8] was inactive.
On to `COCCNCc1ccc(-c2ccc(CN(C(=O)Nc3ccccc3)C3CCN(Cc4ccccc4)CC3)cc2)cc1`, for which the growth inhibition is 39% in assay [1] and 98% (active) in assay [4]. Besides, the inhibition in assay [2] was 16%; in assay [3], -5%. For the same molecule, the outcome in assay [5], in assay [6], in assay [7] and in assay [8] was inactive.
In the case of `Cc1[nH]c2cc(F)ccc2c1C1=CCN(CCCCC2(C)C(=O)Nc3c(F)cccc32)CC1` (stereo not given), the growth inhibition is 89% (active) in assay [1] and 96% (active) in assay [4]. The inhibition in assay [2] is 15%; in assay [3] it was -7%. For the same molecule, the outcome in assay [5], in assay [6], in assay [7] and in assay [8] was inactive.
As for `COc1ccc(C[C@@H](C)NC[C@H](O)c2cccc(Cl)c2)cc1F`, the growth inhibition is 76% (active) in assay [1] and 88% (active) in assay [4]. For the same molecule, the inhibition in assay [2] is 2%; in assay [3], -2%. In addition, the outcome in assay [5], in assay [6], in assay [7] and in assay [8] was inactive.
On to `Cc1[nH]c2ccc([N+](=O)[O-])cc2c1C1=CCN(C)CC1`, for which the figures for the growth inhibition in assay [1] and in assay [4] were 68% (active) and 86% (active), respectively. Further, the values for the inhibition in assay [2] and in assay [3] were 6% and 4%, respectively. Also, the result in assay [5], in assay [6], in assay [7] and in assay [8] was inactive.
As for `N=c1c2c(n(Cc3ccc(Cl)cc3Cl)c3c1CCC3)CCCC2`, the growth inhibition in assay [1] was 73% (active); in assay [4] it was 94% (active). Further, the inhibition in assay [2] is -5%; in assay [3] it was 3%. Besides, the result in assay [5], in assay [6], in assay [7] and in assay [8] was inactive.
Consider `CC[C@H]1CN2CC[C@H]1C[C@H]2[C@H](O)c1cc(-c2cccc(Cl)c2)nc2ccc(OC)cc12`, for which the growth inhibition in assay [1] is 99% (active); in assay [4], 98% (active). In addition, the values for the inhibition in assay [2] and in assay [3] were 16% and 6%, respectively. The result in assay [5], in assay [6], in assay [7] and in assay [8] was inactive.
`CCOC(=O)c1ccc(CC(C)NCC(O)c2cccc(C(F)(F)F)c2)cc1` (stereo not given): the growth inhibition was 98% (active) in assay [1] and 100% (active) in assay [4]. The inhibition was 5% in assay [2] and -9% in assay [3]. Moreover, the result in assay [5], in assay [6], in assay [7] and in assay [8] was inactive.
Regarding `COC(=O)c1ccc(CC(C)NCC(O)c2cccc(SC(F)(F)F)c2)cc1` (stereo not given), the growth inhibition in assay [1] is 72% (active); in assay [4], 96% (active). For the same molecule, the figures for the inhibition in assay [2] and in assay [3] were 7% and -2%, respectively. Besides, the result in assay [5], in assay [6], in assay [7] and in assay [8] was inactive.
As to `O=C(NC1CCC(CN2CCC(c3c[nH]c4ccccc34)CC2)CC1)c1cc2cccc([N+](=O)[O-])c2[nH]1` (stereo not given), the growth inhibition was 101% (active) in assay [1] and 103% (active) in assay [4]. Besides, the inhibition in assay [2] was 36%; in assay [3], -1%. Besides, the outcome in assay [5], in assay [6], in assay [7] and in assay [8] was inactive.
For the molecule `CNCCCCCCOc1ccc(CC(C)NCC(O)c2cccc(C(F)(F)F)c2)cc1` (stereo not given), the growth inhibition in assay [1] is 79% (active); in assay [4], 101% (active). Further, the results for the inhibition in assay [2] and in assay [3] were 99% (active) and 3%, respectively. For the same molecule, the outcome in assay [5], in assay [6], in assay [7] and in assay [8] was inactive.
